Reference: PubChem BioAssay (NCATS)
Unmarked numbers belong to inactive results. Results filed as inconclusive are left out. Where a call stands in place of a potency, no number is given. Activity calls are given as the source filed them. Calls follow the shape of the dose curve; as a rule, active = well fitted curve in the direction sought with a large enough effect; inconclusive = small, poorly fitted or top-dose-only effect, or another doubt; inactive = no such curve, though single readings can be large; an effect the other way counts as inactive or inconclusive.

Legend:
[1] = target: Glutathione peroxidase 1 (Homo sapiens) (UniProt P07203); assay: Primary qHTS Assay for Inhibitors of Recombinant Selenoprotein Glutathione Peroxidase 1 (GPX1) (AID 1845191); also: nearly all actives have a fitted effect of over 65% in size
Chain of Glutathione peroxidase 1 (Homo sapiens) (P07203 whole entry, looked up): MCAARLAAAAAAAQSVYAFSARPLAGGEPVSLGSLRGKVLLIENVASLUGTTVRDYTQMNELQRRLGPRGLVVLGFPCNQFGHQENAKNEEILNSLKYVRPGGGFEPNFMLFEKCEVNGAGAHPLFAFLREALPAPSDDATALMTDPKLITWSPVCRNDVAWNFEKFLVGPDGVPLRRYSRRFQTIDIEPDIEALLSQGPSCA
How it was run: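 Recombinant GPX1 (10 nM final) was preincubated with compound for 30 min at room temperature, then reacted with 1 mM GSH, 0.5 mM CHP, 0.5 mM NADPH and 100 nM glutathione reductase; NADPH fluorescence (340/450 nm) was read at 0 and 15 min.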

[2] = target: Phospholipid hydroperoxide glutathione peroxidase GPX4 (Homo sapiens) (UniProt P36969); assay: Primary qHTS Assay for Inhibitors of Recombinant Selenoprotein Glutathione Peroxidase 4 (GPX4) (AID 1845192); also: nearly all actives have a fitted effect of over 65% in size; as to activity change, negative = inhibition: series mostly up to about 50 µM
Chain of Phospholipid hydroperoxide glutathione peroxidase GPX4 (Homo sapiens) (P36969 whole entry, looked up): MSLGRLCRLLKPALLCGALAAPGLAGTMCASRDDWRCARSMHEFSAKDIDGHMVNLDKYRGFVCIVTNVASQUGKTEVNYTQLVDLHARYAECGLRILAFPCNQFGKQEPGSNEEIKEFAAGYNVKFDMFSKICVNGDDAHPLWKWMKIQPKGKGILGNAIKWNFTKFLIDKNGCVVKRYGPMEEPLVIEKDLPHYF
How it was run: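 GR-coupled readout: 100 nM GR, 1 mM GSH, 0.5 mM NADPH; NADPH fluorescence (ex 340/em 450 nm) read at t=0 and after 15 min RT. GPX4 200 nM, preincubated 30 min with compound; substrate 0.5 mM CHP.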

[3] = target: Luciferin 4-monooxygenase (Photinus pyralis) (UniProt P08659); assay: Primary firefly luciferase (FLuc) qHTS assay for identification of artifact compounds. (AID 1845220); also: nearly all actives have a fitted effect of over 60% in size; as to activity change, negative = inhibition: series mostly up to about 54 µM
How it was run: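 qHTS, 15 min compound preincubation with substrate (10 uM luciferin, 10 uM ATP) at RT, then 10 nM FLuc; 5 min; luminescence; % inhibition vs no-enzyme/DMSO controls, 4-parameter Hill fit.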

[4] = Primary fluorescence-based thiol-reactive (MSTI) qHTS assay for identification of artifact compounds. (AID 1845221); also: nearly all actives have a fitted effect of over 65% in size; also: potency is read from the fitted curve at half-maximal effect;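 as to activity change, negative = thiol reactive: series mostly up to about 54 µM; thiol-reactive compounds lower the probe fluorescence signal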
How it was run: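 Curve-fitted percent inhibition (4-parameter Hill) derived from fluorescence, Ex 525/Em 598 nm, scaled with Acetyl-MSTI and MSTI; 1 h incubation at room temperature.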

[5] = test system: Nanoluciferase (engineered Oplophorus gracilirostris luciferase); assay: Primary Nanoluciferase (NLuc) qHTS assay for identification of artifact compounds. (AID 1845222); also: series mostly up to about 54 µM
How it was run: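 Luminescence read-out of secreted NLuc in S16 cell conditioned medium (1:55); compounds tested with 15 min RT preincubation, then Nano-Glo substrate 1:100, 5 min. % inhibition vs no-enzyme and DMSO controls, 4-parameter Hill fit.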

Row | SMILES | Potency [1] | Potency [2] | Potency [3] | Potency [4] | Potency [5] | activity, negative = inhibition [1] | activity change, negative = inhibition [2] | activity change, negative = inhibition [3] | activity change, negative = thiol reactive [4] | activity, negative = inhibition [5]
1 | CC(=O)O[C@@](C)(C(=O)/C=C/C(C)(C)O)[C@H]1[C@H](O)C[C@@]2(C)[C@@H]3CC=C4[C@@H](C=C(O)C(=O)C4(C)C)[C@]3(C)C(=O)C[C@]12C | inactive | inactive | inactive | inactive | inactive | – | – | – | – | –
2 | CC1OC(O[C@H]2CC[C@@]3(C)C(CC[C@]4(C)C3CC=C3C5CC(C)(C)CC[C@]5(C(=O)OC5OC(CO)C(OC6OC(COC7OCC(O)C(O)C7O)C(O)C(O)C6O)C(O)C5O)CC[C@]34C)C2(C)C)C(O)C(O)C1OC1OCC(OC2OCC(O)C(O)C2O)C(O)C1O (stereo not given in full) | – | – | – | – | – | -21.4% [at 9.52 µM] | -7.3% [at 9.73 µM] | -3.25% [at 11.6 µM] | 94.7% [at 11.5 µM] | 0% [at 11.6 µM]
3 | C/C=C/C=C/C(O)=C1\C(=O)[C@]2(C)C3C(C(=O)CC/C=C/C)=C(O)C4(C)C1[C@]1(C)O[C@@]4(O)[C@@]3(C)O[C@@]12O | inactive | inactive | inactive | 4.62 µM (active) | inactive | – | – | – | – | –
4 | CC1(O)CC(O)C2(O)C=COC(O[C@@H]3O[C@H](CO)[C@@H](O)[C@H](O)[C@H]3O)C12 (stereo not given in full) | inactive | inactive | inactive | 11.7 µM (active) | inactive | – | – | – | – | –
5 | O=C(NCc1ccc(S(=O)(=O)c2cc(F)cc(F)c2)cc1)c1ccc2nccn2c1 | inactive | inactive | inactive | inactive | inactive | – | – | – | – | –
6 | CC[C@H](CO)Nc1nc(NCc2ccc(-c3ccccn3)cc2)c2ncn(C(C)C)c2n1 | inactive | inactive | inactive | inactive | inactive | – | – | – | – | –
7 | COc1cc(C)c(C(=O)O[C@H]2[C@@H](OC(C)=O)[C@H](n3ccc(=O)[nH]c3=O)O[C@@H]2CO)c(OC)c1 | inactive | inactive | inactive | inactive | inactive | – | – | – | – | –
8 | C=C(C(=O)O)[C@H]1C[C@]2(C)[C@@H](O)CC[C@]23O[C@H]1C[C@@H]3C | inactive | inactive | inactive | 29.9 µM (active) | inactive | – | – | – | – | –
9 | Oc1ccc(CNc2ccccc2F)c2cccnc12 | inactive | inactive | inactive | 3.77 µM (active) | inactive | – | – | – | – | –
10 | O=C(O)CCCCCC[C@H]1C(=O)NC(=O)N1CC[C@@H](O)C1CCCCC1 | inactive | inactive | inactive | inactive | inactive | – | – | – | – | –
11 | C[C@@H]1O[C@@H](O[C@@H]2[C@@H](O[C@@H]3O[C@@H](C)[C@H](O[C@@H]4OC[C@H](O)[C@H](O[C@@H]5OC[C@@H](O)[C@H](O)[C@H]5O)[C@H]4O)[C@@H](O[C@@H]4OC[C@](O)(CO)[C@H]4O)[C@H]3O)[C@H](OC(=O)[C@]34CCC(C)(C)C[C@H]3C3=CCC5[C@@]6(C)C[C@H](O)[C@H](O[C@@H]7O[C@H](CO[C@@H]8OC[C@H](O)[C@H](O)[C@H]8O)[C@@H](O)[C@H](O)[C@H]7O)C(C)(C)C6CC[C@@]5(C)[C@]3(C)C[C@H]4O)OC[C@H]2O)[C@H](O)[C@H](O)[C@H]1O (stereo not given in full) | – | – | – | – | – | 1.11% [at 9.52 µM] | -0.822% [at 9.73 µM] | 1.22% [at 11.6 µM] | 203% [at 11.5 µM] | 1.99% [at 11.6 µM]
12 | C/C1=C\CCC2=C[C@@H](OC2=O)c2c(C)coc2C1 | inactive | inactive | inactive | 11.9 µM (active) | inactive | – | – | – | – | –
13 | COC(=O)N1CCC(n2ncc3c(N4CCOCC4)nc(-c4ccc(NC(=O)Nc5ccc(CO)cc5)cc4)nc32)CC1 | inactive | inactive | inactive | inactive | inactive | – | – | – | – | –
14 | CC1=CC2/C=C(\C)CC[C@@H](O)[C@@H](O)[C@@H]3O[C@@H]3C(=O)[C@]23C(=O)N[C@@H](CC(C)C)[C@@H]3[C@@H]1C (stereo not given in full) | inactive | inactive | inactive | inactive | inactive | – | – | – | – | –
15 | O=C(CCc1ccccc1)N1CCC(O)(Cn2cnc3cc(Cl)ccc3c2=O)CC1 | inactive | inactive | inactive | inactive | inactive | – | – | – | – | –
16 | C[C@@H](Oc1cc(-n2cnc3ccc(OC4CCN(C)CC4)cc32)sc1C(N)=O)c1ccccc1C(F)(F)F | inactive | inactive | inactive | inactive | inactive | – | – | – | – | –
17 | NC(=O)c1cccc(-c2cc(OC(=O)NC3CCCCC3)ccc2O)c1 | inactive | inactive | inactive | inactive | inactive | – | – | – | – | –
18 | C=C(C(=O)O)C1CC2=C(C)CCCC2(C)C[C@@H]1O (stereo not given in full) | inactive | inactive | inactive | inactive | inactive | – | – | – | – | –
